These results are taken from PubChem BioAssay (NCI).

Compounds without any hit were thinned out: in the full panel of roughly 79,000, 15% have a hit. Calls of active or inactive are those of the source. Cut-off read from the data, not from the text of the source: active = growth inhibition above about 70%; inactive = the rest.

The assay can be described thus: NCI Yeast Anticancer Drug Screen. Data for the mec2-1 strain (AID 157). The settings on record: S. cerevisiae mec2-1 strain, stronger effect = higher value; at 50.0 µM unless noted. As for the experimental part: Growth inhibition of yeast strains with defined genetic alterations is measured as a screen for potential anti-cancer activity. Selected strains with alterations in DNA damage repair or cell cycle control were exposed to compounds and growth inhibition was measured relative to vehicle treated controls. The strain used in this assay is mec2-1
As to `COC1=CC(=O)C2CC=CC(CC(=O)O)C2(C)C1=O` (stereo not given), the growth inhibition is -2.4% (inactive). To `O=C(Nc1ccc(Cl)c(Cl)c1)N(CCO)Cc1ccccc1` belongs 97% (active); to `Oc1cc(O)c2c(c1)OC(c1ccc(O)c(O)c1)C(O)C2O` (stereo not given), 6.6% (inactive); to `COc1cc2c(cc1OC)C(c1c(-c3c(Cl)cccc3Cl)noc1C)=NCC2`, -14.9% (inactive). The value for `O=C(O)c1nc(-c2ccccc2)ncc1-c1nnnn1-c1ccccc1` was 3.75% (inactive). For `COC1OC(CO)C(O)C(Nc2ccc([N+](=O)[O-])cc2[N+](=O)[O-])C1O` (stereo not given), the growth inhibition was 1.05% (inactive). For the compound `CSc1ccc(NC(=O)c2ccc(Cl)cc2)cc1`, the growth inhibition is -6.05% (inactive).

As for `O=C1C2(c3ccccc3)CCC1(c1ccccc1)C(c1ccccc1)=C2c1ccccc1`, the growth inhibition is 26.9% (inactive).

As for `NC(=S)/N=C/C=C\c1ccccc1`, the growth inhibition is 2.3% (inactive). To `C=CC(=O)Nc1ccccc1` belongs -8.05% (inactive); to `CCN(CC)N=Nc1ccc(C(=O)O)cc1`, 1.7% (inactive). The value for `CN(C)CC[N+]1=Nc2cccc3cccc(c23)N1` was -8.6% (inactive). On to `COc1ccc(N2C(=O)c3c(c4[nH]c5ccc(OC)cc5c4c4ccc(C(C)(C)C)cc34)C2=O)cc1`, for which the growth inhibition is -7.95% (inactive).

On to `CC(=O)c1c(C)cc2cc(C)cc(O)c2c1O`, for which the growth inhibition is 17.9% (inactive). Regarding `CCOc1c(N=Nc2ccc(Cl)cc2Cl)c(C)nn1C(=S)SC`, the growth inhibition was 16.1% (inactive). `O=C(O)CCNC(=O)CNC(=O)OCc1ccccc1`: the growth inhibition is 10.6% (inactive). The value for `O=P(O)(O)OCC1OC(n2cnc3c(=S)nc[nH]c32)C(O)C1O` (stereo not given) was 3.95% (inactive). For `C/C(=N\NS(=O)(=O)c1c(C)cc(C)cc1C)c1ccc[n+]([O-])n1`, the growth inhibition is 0.2% (inactive). To `N#Cc1nc(C2CC2)oc1N` belongs -2.65% (inactive).

Take `CCOc1ccc(C(C)c2cc3c(cc2OCC(=O)O)OCO3)cc1` (stereo not given): the growth inhibition was -6.4% (inactive). Regarding `CCOC(=O)C(=O)Nc1cc(C)no1`, the growth inhibition is 9.85% (inactive).

In the case of `CCOC(=O)Cc1nc2ccccc2[nH]1`, the growth inhibition was -7.85% (inactive). In the case of `NCCCOB(OCCCN)OCCCN`, the growth inhibition was -7.4% (inactive). To `CCc1ccc(NS(=O)(=O)c2ccccc2[N+](=O)[O-])cc1` belongs 42.6% (inactive); to `Cc1cccc(C)c1NC(=O)c1c(Cl)c(Cl)c(Cl)c(Cl)c1C(=O)O`, 11.8% (inactive); to `CCN(CC)C(=O)C1CCN(CCOc2ccccc2)CC1`, 13.2% (inactive).

Regarding `COc1cccc(C(c2ccccc2)C(CC(=O)O)CC(=O)O)c1` (stereo not given), the growth inhibition was 8.6% (inactive). The value for `CN1C(=O)/C(=C2\SC(=O)N(CN3CCOCC3)C2=O)c2ccccc21` was -32.9% (inactive). The value for `CCCCCCC(=O)OCC(=O)c1ccc(Br)cc1` was 28.2% (inactive); that for `O=C1OCc2ccccc21` was 7.8% (inactive); that for `O=c1[nH]c2ccc([N+](=O)[O-])cc2nc1/C(=N/Nc1ccccc1)C(O)c1ccco1` (stereo not given) was -9.1% (inactive). To `O=C(CCCCl)N1CCCCCC1` belongs 11.6% (inactive); to `Cc1ccc(Nc2nc(-c3ccc(-c4ccc([N+](=O)[O-])cc4)o3)cs2)cc1`, 19.5% (inactive). In the case of `OC1(C2NCCc3ccccc32)CCN(CCc2ccccc2)CC1` (stereo not given), the growth inhibition is 10.7% (inactive). Turning to `C/C(=N\NC(=S)Nc1nccs1)c1ccccn1`, the growth inhibition was 97.8% (active).

On to `COc1cc(CC(=O)C(=O)O)ccc1O`, for which the growth inhibition was -2.95% (inactive). With `Clc1ccc(C2ON=C(c3ccccc3)N2C23CC4CC(CC(C4)C2)C3)cc1Cl` (stereo not given), the growth inhibition was -17.6% (inactive). The value for `CCCCOP(=O)(Nc1ccc([N+](=O)[O-])cc1)OCCCC` was 86.3% (active); that for `Cc1cc(C)c(F)c(C)c1F` was -4.6% (inactive); that for `Cc1cc([N+](=O)[O-])ccc1P(=O)(O)O` was 7.6% (inactive).
